Experimental data from the supplement of paper PMC4166925.
± gives the standard deviation of the averaged measurements. Whole data set: some 33,000 sequences, median “E-score (dimensionless, -0.5 to 0.5)” near -0.046, cut for the highest 2% near 0.36. Only a selection was taken, and the highest values are over-represented in it overall.

test system: T1, SpTbr T-box DNA-binding domain (GST fusion); experiment: PBM E-score of 8-mer (E-score (dimensionless, -0.5 to 0.5)); Tbr is Tbrain of the sea star Patiria miniata (Pm) or the sea urchin Strongylocentrotus purpuratus (Sp); higher = stronger binding preference; details: the construct has about 5 more residues each side
T1 sequence: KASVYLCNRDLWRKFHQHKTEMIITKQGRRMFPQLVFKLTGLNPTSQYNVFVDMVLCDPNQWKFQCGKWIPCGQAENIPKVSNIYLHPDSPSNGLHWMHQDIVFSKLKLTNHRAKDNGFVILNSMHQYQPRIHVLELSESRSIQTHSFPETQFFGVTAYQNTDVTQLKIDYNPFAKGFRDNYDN
Description: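 Universal protein-binding microarray (Agilent AMADID 016060, 60-bp probes with a 35-bp variable region) incubated with 200 nM GST-fused Strongylocentrotus purpuratus Tbr T-box DNA-binding domain (residues 362-554) in PBS pH 7.5. Scored for every ungapped 8-mer (given with its reverse complement) as E-score (range -0.5 to 0.5; >0.45 counts as bound) and Z-score of median probe intensity. Two replicate arrays (datasets 1 and 2).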
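Also: protein at 200 nM in PBS on universal double-stranded arrays.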

Sequence | PBM E-score of 8-mer
CCAAAGGA | -0.262 ± 0.032
GCAAAAAA | -0.111 ± 0.022
AACACCCA | 0.293 ± 0.035
CCTTCCGC | 0.168 ± 0.062
CACCTAGC | 0.40555 ± 0.00015
ACTGACAC | 0.349 ± 0.011
CCCCAGCG | -0.148 ± 0.02
AGATATTC | -0.243 ± 0.033
AAGTGTGC | 0.3891 ± 0.00091
GCGTTAAC | 0.374 ± 0.011
CGCACCTA | 0.43 ± 0.0064
GGCCGTAC | -0.249 ± 0.0084
ACTGCTCG | 0.0799 ± 0.013
AGCAAAAT | -0.0958 ± 0.067
GCTCACAC | 0.448 ± 0.0095
ACATCCAG | 0.11 ± 0.03
ACTGTCAT | 0.196 ± 0.032
CGACCATC | 0.0183 ± 0.023
CCCTGTAA | 0.137 ± 0.0029
AGAGCCAG | 0.0237 ± 0.035
CACCTCCG | 0.4516 ± 0.0039
CACACACG | 0.233 ± 0.057
AGCAGATA | -0.195 ± 0.043
AGCATAAT | -0.177 ± 0.0018
TGTGTCAA | 0.398 ± 0.011

Sequence | PBM E-score of 8-mer
AATCAGTC | -0.0936 ± 0.015
CGACTGCA | -0.155 ± 0.0016
AGCAAAAG | -0.191 ± 0.046
GAACGATC | 0.0814 ± 0.028
CTGCCAAG | 0.105 ± 0.03
GCTTTGCA | 0.0233 ± 0.069
GTCGCACA | 0.3754 ± 0.0036
ATCGCTCG | -0.0361 ± 0.046
CTCTGGGC | -0.112 ± 0.012
CCAATAAC | -0.0379 ± 0.13
ACTGTTAG | 0.195 ± 0.048
AGTGCTAA | 0.412 ± 0.015
ACGTAGGG | -0.127 ± 0.051
CGCGCGGC | 0.208 ± 0.04
TGTGCGAA | 0.458 ± 0.0092
CCATACCG | -0.115 ± 0.017
CCCACGCC | 0.163 ± 0.014
CCTTCACC | 0.14 ± 0.013
CGTCAAAG | 0.228 ± 0.028
CACCTTTC | 0.379 ± 0.024
AACACCGT | 0.243 ± 0.091
CACACGGC | 0.151 ± 0.069
AGTTGTCC | -0.136 ± 0.07
AACACTTA | 0.386 ± 0.031
CTACTACC | -0.112 ± 0.033

Sequence | PBM E-score of 8-mer
AAGGTGGA | -0.0733 ± 0.085
ACGCCTCG | 0.373 ± 0.019
GCGCCACA | 0.223 ± 0.014
TCACCCGA | 0.0108 ± 0.15
GGCTCACA | 0.161 ± 0.053
ACACCTTC | 0.4746 ± 0.0017
GCCACCCA | 0.0264 ± 0.086
GCTTACAC | 0.219 ± 0.012
CGCGTCAC | 0.277 ± 0.039
CTTAGCAA | 0.0388 ± 0.079
AATGCGAA | 0.0358 ± 0.024
CTCGCGCC | 0.412 ± 0.031
AGGCGTGG | 0.321 ± 0.044
ATGTGACC | 0.169 ± 0.046
CACTTGCG | 0.387 ± 0.026
TACACCAA | 0.0641 ± 0.095
ATGTGCGA | 0.47362 ± 0.00026
GTGATAAA | 0.305 ± 0.051
CAGAGCTC | -0.265 ± 0.01
AGTTGTGG | 0.164 ± 0.06
AGTTAACG | 0.127 ± 0.006
CCAAATAA | -0.267 ± 0.079
AGATCCAT | -0.205 ± 0.039
ACACCCCA | 0.376 ± 0.013
ATCAGGTA | -0.128 ± 0.008

Sequence | PBM E-score of 8-mer
CAGTATTC | -0.193 ± 0.092
AGGTGGGA | 0.433 ± 0.0055
CACCTACA | 0.371 ± 0.014
CGCTACAA | 0.107 ± 0.069
CACCCCCC | 0.184 ± 0.003
ACACCCCG | 0.35 ± 0.018
AACGTTTC | -0.191 ± 0.019
ATAGGGAG | -0.00632 ± 0.036
CGGCGACA | 0.296 ± 0.018
CTGTGAAG | 0.296 ± 0.027
AAGTGGGG | 0.177 ± 0.0055
CCACCTAG | 0.183 ± 0.046
CGAAGCCG | 0.244 ± 0.045
GCAGAGAA | -0.328 ± 0.0058
AAGTGTAT | 0.0229 ± 0.032
AACACTCG | 0.193 ± 0.0083
CAAGGATA | -0.175 ± 0.043
CACACACA | 0.3384 ± 0.00066
GGTGATAA | 0.37553 ± 0.00031
GAGGTGGA | 0.06436 ± 0.00017
AAGGATTA | -0.152 ± 0.047
AGTAGCCC | -0.239 ± 0.026
AAGAATTC | -0.22 ± 0.027
AAGGTGGT | 0.247 ± 0.033
CTGATGCA | 0.0385 ± 0.021

Sequence | PBM E-score of 8-mer
ATTACGCG | 0.19 ± 0.028
CCACCTCC | 0.324 ± 0.0077
CCATGCGC | -0.0395 ± 0.1
CGAAAACC | -0.297 ± 0.0092
ATTATAGG | -0.255 ± 0.027
AAGTTTCT | 0.0712 ± 0.037
CTGTGTCA | 0.247 ± 0.015
ACTCTTCT | -0.224 ± 0.0037
ACTCAATC | -0.0092 ± 0.032
GAATTTCA | 0.056 ± 0.018
CAATCCTA | -0.0316 ± 0.041
AGAAGGTA | -0.167 ± 0.031
GGTGCATA | 0.0222 ± 0.011
GCGACACC | 0.432 ± 0.021
AAGGTACG | -0.0434 ± 0.066
GAACACCA | 0.104 ± 0.014
ACCATTGA | 0.0727 ± 0.061
CGCTAAAC | 0.187 ± 0.1
GTAGAGAC | -0.094 ± 0.029
AAGTGCTC | 0.118 ± 0.051
CGTTCGCC | 0.11 ± 0.024
GGAGCTGA | -0.203 ± 0.042
ACATGGCA | -0.0601 ± 0.028
CGGGTGAA | -0.3489 ± 0.0032
AACCTACG | -0.159 ± 0.083

Sequence | PBM E-score of 8-mer
AAGGCGTA | 0.153 ± 0.028
ACACATAA | 0.269 ± 0.016
ATTAAGAA | -0.254 ± 0.043
CGTGTTAG | 0.332 ± 0.015
GCGTCAAA | 0.31 ± 0.029
GGGTTAAA | -0.213 ± 0.063
ATCCTGTA | -0.104 ± 0.036
CCACCTGA | 0.148 ± 0.02
ACACATCC | 0.388 ± 0.024
AAGGTGCG | 0.4522 ± 0.0011
CCAACACC | 0.4264 ± 0.0023
CACGCCTA | 0.375 ± 0.016
AAAGGTGT | 0.469 ± 0.0063
AGTTGCGA | 0.3999 ± 0.00081
CAGTGTAA | 0.0331 ± 0.071
ACTTAAGT | -0.0767 ± 0.13
CGGTGTAG | 0.17 ± 0.083
CGTTCAAG | -0.167 ± 0.0076
ACACCTAA | 0.4637 ± 0.0015
GACTTATA | 0.0117 ± 0.031
CGTGCGGA | 0.147 ± 0.028
GGTGTTAC | 0.4612 ± 0.0021
CCTTGGAG | -0.1541 ± 0.00054
ACACGTGC | 0.3851 ± 0.0015
CACTCTCA | 0.317 ± 0.00081

Sequence | PBM E-score of 8-mer
CGTTTCCA | 0.0866 ± 0.0024
GGTCTCAA | -0.0536 ± 0.098
CCCATCGA | -0.2033 ± 0.0016
AGTTGTTG | 0.245 ± 0.024
CGTTAGCA | 0.37 ± 0.0046
AATACTGG | -0.329 ± 0.041
CATGCGAG | 0.106 ± 0.012
CCACCCTA | 0.0825 ± 0.11
GCTCGCCA | 0.231 ± 0.017
AGGCGCAT | -0.182 ± 0.024
ACTAGGCA | -0.204 ± 0.036
AGGCCAAC | -0.0875 ± 0.028
GTTGACAA | 0.389 ± 0.016
ATCACCCC | 0.232 ± 0.013
GGTCGATA | 0.0927 ± 0.012
TACACTCA | 0.137 ± 0.013
GGCGCGAC | 0.369 ± 0.017
ACGCCTCT | 0.30412 ± 0.00015
CCCTTAGG | 0.00499 ± 0.015
GGTGCAAA | 0.3907 ± 0.0034
GTCGAGCA | 0.0707 ± 0.028
ACGTGCGA | 0.4353 ± 0.0022
